Compound activity deposited in PubChem by National Center for Advancing Translational Sciences (NCATS).
The list is not random: actives were taken first. Their share in the collection is about 3.8%.
A549 viability = Nrf2 qHTS screen for inhibitors: counterscreen for cytotoxicity. A549 ARE-Fluc cells, CellTiter-Fluor viability, 18-24 h. Potency, µM (series often up to 46 µM), for the others: top-dose activity change, negative = cytotoxicity, most hits filed as inhibitors. 390,000 tested, 0.16% active; note: % is set by controls: 0 for no effect and ±100 for the full control effect
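A549 ARE-Fluc cells in 5% FBS OPTI-MEM, 5000 cells/well, rested 2 h then exposed to compounds in concentration-response for 18-24 h at 37 °C. Viability by CellTiter-Fluor fluorescence (Ex 405/Em 525) after 30 min; luciferase luminescence (BugLite, 15 min, RT) read afterwards.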
Nrf2 inh = Nrf2 qHTS screen for inhibitors; A549 ARE-Fluc reporter, luciferase luminescence, 18-24 h; 360,000 tested, 2.1% active; Potency, µM (highest dose often 46 µM), for the others: at the top dose activity change, negative = inhibition, hits mostly inhibitors; AID 504444, 2011; note: % is set by controls: 0 for no effect and ±100 for the full control effect; nearly all actives have a fitted effect of over 60% in size
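Concentration-response testing used A549 ARE_Fluc cells at 5000 cells/well. Following an 18-24 h compound incubation, viability was read by fluorescence (Ex 405/Em 525) and luciferase output by luminescence.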
TGFb inhibitor = qHTS for Inhibitors of TGF-b | HepG2 CAGA-GFP TGF-b/SMAD3 reporter, GFP fluorescence, 18 h; TGF-beta stimulated, 500 pg/mL final | Potency, µM (series often up to 46.1 µM), for inactives: at the highest dose activity, negative = inhibition, usual class: inhibitors | 410,000 tested, 1.2% active | AID 588855, 2011; note: % is set by controls: 0 for no effect and ±100 for the full control effect; nearly all actives have a fitted effect of over 65% in size
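First, reporter cells (HEPG2 CAGA-GFP) rested 2 h at 37 degrees C. Next, compounds were pinned in and TGF-beta added to 500 pg/mL final. After 18 h, GFP was imaged per cell and summed per well.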
ATXN2 expr inh = Primary qHTS for Inhibitors of ATXN expression; Potency, µM (series often up to 57 µM), for inactives: at the highest dose activity change, negative = inhibition, usual class: inhibitors; HEK-293 ATXN2-luciferase reporter, luminescence, 24 h; 360,000 tested, 0.72% active; note: % is set by controls: 0 for no effect and ±100 for the full control effect; nearly all actives have a fitted effect of over 55% in size
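ATXN2-luciferase reporter cells (luciferase flanked by upstream and downstream ATXN2 gene portions) were treated 24 h at 37 °C with compounds at up to 57 uM. SteadyGlo luminescence gave expression; GF-AFC fluorescence gave viability.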
HepG2 tox = qHTS for Inhibitors of TGF-b: Cytotox Counterscreen; 410,000 tested, 0.76% active; Potency, µM (highest dose often 46.1 µM), for inactives: at the top dose activity change, negative = cytotoxicity, hits mostly cytotoxic; AID 588856, 2011; HepG2 CAGA-GFP viability, ATP luminescence, 18 h
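HepG2 CAGA-GFP cells (1000/well, DMEM with 1% FBS) received compound, then TGF-beta at 500 pg/mL final, and were incubated 18 hours at 37 degrees C. Viability was read by CellTiter-Glo luminescence. Media-only wells were set as complete cell-killing and DMSO as no toxicity.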
ATXN viability = Viability Counterscreen for Primary qHTS for Inhibitors of ATXN expression; S2 cells (HEK-293 line with an ATXN2-luciferase reporter) viability, CellTiter-Fluor protease fluorescence, 24 h; Potency, µM (series often up to 56.7 µM), most hits filed as cytotoxic; 400,000 tested, 0.49% active; AID 651635, 2014; note: nearly all actives have a fitted effect of over 40% in size
* marks the source's active call; other numbers are inactive results; i = inactive; ? = inconclusive; . = no result shown. Calls come from the whole dose curve; as a rule, active = well fitted curve in the direction sought with a large enough effect; inconclusive = small, poorly fitted or top-dose-only effect, or another doubt; inactive = no such curve, though single readings can be large; an effect the other way counts as inactive or inconclusive. Potency is the fitted concentration of half-maximal effect.

SMILES	A549 viability	Nrf2 inh	TGFb inhibitor	ATXN2 expr inh	HepG2 tox	ATXN viability
O=C(CN1C(=O)/C(=C\c2cccc(Cl)c2)Sc2ccccc21)NCCCN1CCOCC1	-2%	-1%	-22%	.	-30%	?
Cc1ccccc1NS(=O)(=O)c1ccc(C(=O)NCC(C)(C)N2CCOCC2)cc1	-7%	10µM*	-18%	-16%	-24%	i
Cc1nc(NC(=O)C(C)(C)C)sc1-c1nc(N)sc1-n1cc(-c2ccccc2)nn1	.	.	.	5%	.	i
CCCn1c(N2CCN(Cc3ccc(Cl)cc3)CC2)nc2ccccc21	?	?	16µM*	.	-38%	?
Cc1ccc(C2CC(=O)NC(SCc3ccccc3)=C2C#N)cc1 (stereo not drawn)	2%	10µM*	19%	-13%	-28%	i
O=[N+]([O-])c1ccc(N/N=C/c2sc(N3CCOCC3)nc2-c2ccccc2)c(S(=O)(=O)Nc2ccccc2Cl)c1	9.2µM*	2.6µM*	-15%	.	-29%	?
CCN(CC)CCOC(=O)c1ccc(NC(=O)CCCN2C(=O)S/C(=C/c3ccc(OC)cc3)C2=S)cc1	?	?	-7%	7.1µM*	-28%	?
COc1cc(/C=N/NC(=O)c2cccc(NC(=O)c3ccccc3C)c2)ccc1O	1%	5%	1%	0%	-14%	i
NS(=O)(=O)c1ccc(NC(=S)NC(=O)C2CCCC2)cc1	1%	2%	1%	10%	5%	i
Clc1cccc(Cl)c1C1Nc2cccc3cccc(c23)N1	?	9.2µM*	?	?	-20%	i
O[C@@H]1CN(CC2CCCCC2)[C@@H](c2ccc(Cl)cc2)C[C@H]1n1cc(C2CC2)nn1	.	.	3%	?	-28%	20µM*
CCOc1ccc2ncc(C(=O)c3ccc(OC)cc3)c(N3CCN(CC)CC3)c2c1	3%	-13%	15%	-12%	-33%	i
COc1ccc(F)cc1S(=O)(=O)NCCc1csc(-c2ccc(Cl)cc2)n1	8%	.	13µM*	?	-24%	?
COc1cccc(NC(=O)CSc2nc(=O)[nH]c3c2CCCC3)c1	-5%	.	-6%	.	-20%	.
